# From PubChem BioAssay AID1159580 (chemical genetic matrix, 2015)
# In all, about 5,500 compounds went through this assay and about 2,000 (36%) were called active. Inconclusive results (about 18%) are left out. The list shows a part of the results. Unmarked numbers belong to inactive results. Cut-off read from the data, not from the text of the source: active = normalized growth mostly below about 0.91 (no sharp cut-off); inconclusive = no clear call, values can overlap the other calls; inactive = mostly above about 0.92.
# Experiment: chemical genetic growth profiling, strain panel (AID 1159580);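 note: tested at 20 µM; growth read once vehicle control cultures reached saturation at 30 °C; 1 = growth at the plate median or of vehicle wells; lower values mean less growth of the strain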
# Conditions: growth OD
# [1] = S. cerevisiae deletion strains, locus YAL013W, strain DEP1, active compounds read low
# [2] = S. cerevisiae deletion strains, locus YBR229C, strain ROT2, active compounds read low
# [3] = S. cerevisiae deletion strains, locus YDL101C, strain DUN1, active compounds read low
# [4] = S. cerevisiae deletion strains, locus YDR150W, strain NUM1, active compounds read low
# [5] = S. cerevisiae deletion strains, locus YEL061C, strain CIN8, active compounds read low
# [6] = S. cerevisiae deletion strains, locus YGR078C, strain PAC10, active compounds read low
# [7] = S. cerevisiae deletion strains, locus YHR030C, strain SLT2, active compounds read low
# [8] = S. cerevisiae deletion strains, locus YJR043C, strain POL32, active compounds read low
# [9] = S. cerevisiae deletion strains, locus YJR075W, strain HOC1, active compounds read low
# [10] = S. cerevisiae deletion strains, locus YKL190W, strain CNB1, active compounds read low
# [11] = S. cerevisiae deletion strains, locus YLR039C, strain RIC1, active compounds read low
# [12] = S. cerevisiae deletion strains, locus YLR262C, strain YPT6, active compounds read low
# [13] = S. cerevisiae deletion strains, locus YMR263W, strain SAP30, active compounds read low
# [14] = S. cerevisiae deletion strains, locus YMR307W, strain GAS1, active compounds read low
# [15] = S. cerevisiae deletion strains, locus YNL153C, strain GIM3, active compounds read low
# [16] = S. cerevisiae deletion strains, locus YNL322C, strain KRE1, active compounds read low
# [17] = S. cerevisiae deletion strains, locus YPL055C, strain LGE1, active compounds read low
# [18] = S. cerevisiae deletion strains, locus YPL241C, strain CIN2, active compounds read low
# [19] = S. cerevisiae strains, strain wild type, active compounds read low
# [20] = S. cerevisiae deletion strains, locus YGR229C, strain SMI1, active compounds read low
structure (smiles),measurement,setting,value
COC(=O)c1c(C)[nH]c(C)c1C(C)=O,normalized growth,[1],1.03
same,normalized growth,[2],1.01
same,normalized growth,[3],0.968
same,normalized growth,[4],1.01
same,normalized growth,[5],1.01
same,normalized growth,[6],1.03
same,normalized growth,[7],1.05
same,normalized growth,"S. cerevisiae deletion strains, locus YHR087W, strain rtc3, active compounds read low",1.03
same,normalized growth,"S. cerevisiae deletion strains, locus YJL187C, strain SWE1, active compounds read low",0.995
same,normalized growth,[8],0.976
same,normalized growth,[9],0.999
same,normalized growth,[10],1.01
same,normalized growth,[11],1.07
same,normalized growth,"S. cerevisiae deletion strains, locus YLR058C, strain SHM2 (second series), active compounds read low",1
same,normalized growth,"S. cerevisiae deletion strains, locus YLR085C, strain ARP6, active compounds read low",1.18
same,normalized growth,[12],1.02
same,normalized growth,"S. cerevisiae deletion strains, locus YML094W, strain GIM5, active compounds read low",1.04
same,normalized growth,"S. cerevisiae deletion strains, locus YMR219W, strain ESC1, active compounds read low",1.01
same,normalized growth,[13],1
same,normalized growth,[14],1.03
same,normalized growth,[15],0.994
same,normalized growth,"S. cerevisiae deletion strains, locus YNL298W, strain CLA4 (second series), active compounds read low",1.01
same,normalized growth,[16],1.01
same,normalized growth,"S. cerevisiae deletion strains, locus YNR030W, strain Alg12, active compounds read low",1.04
same,normalized growth,[17],1.05
same,normalized growth,[18],1.08
same,normalized growth,"S. cerevisiae deletion strains, locus YPR135W, strain CTF4, active compounds read low",1.36 [resistant] (active)
same,normalized growth,[19],1.01
COC(=O)c1c(C)[nH]c(C)c1C(=O)c1ccccc1Cc1ccccc1,normalized growth,"S. cerevisiae deletion strains, locus YAL040C, strain CLN3, active compounds read low",0.995
same,normalized growth,"S. cerevisiae deletion strains, locus YCL061C, strain MRC1 (second series), active compounds read low",1
same,normalized growth,"S. cerevisiae deletion strains, locus YDR363W, strain ESC2, active compounds read low",1.02
same,normalized growth,"S. cerevisiae deletion strains, locus YER002W, strain NOP16, active compounds read low",0.984
same,normalized growth,[6],0.989
same,normalized growth,[20],1.06
same,normalized growth,[15],0.987
same,normalized growth,"S. cerevisiae deletion strains, locus YNL175C, strain NOP13, active compounds read low",0.986
same,normalized growth,"S. cerevisiae deletion strains, locus YNL197C, strain WHI3, active compounds read low",0.983
same,normalized growth,"S. cerevisiae deletion strains, locus YNL224C, strain SQS1, active compounds read low",0.983
same,normalized growth,[16],1.01
same,normalized growth,"S. cerevisiae deletion strains, locus YOR083W, strain WHI5 (second series), active compounds read low",0.964
same,normalized growth,[17],1.01
same,normalized growth,[18],1
COC(=O)c1c(Cl)c(Cl)c(C(=O)OC)c(Cl)c1Cl,normalized growth,[1],0.991
same,normalized growth,"S. cerevisiae deletion strains, locus YBR021W, strain FUR4, active compounds read low",0.972
same,normalized growth,[2],1
same,normalized growth,"S. cerevisiae deletion strains, locus YCL029C, strain bik1, active compounds read low",1.01
same,normalized growth,"S. cerevisiae deletion strains, locus YDL035C, strain GPR1, active compounds read low",1.01
same,normalized growth,"S. cerevisiae deletion strains, locus YDL074C, strain BRE1, active compounds read low",0.927
same,normalized growth,[3],0.978
same,normalized growth,"S. cerevisiae deletion strains, locus YDL134C, strain PPH21, active compounds read low",0.998
same,normalized growth,"S. cerevisiae deletion strains, locus YDL185W, strain tfp1, active compounds read low",1.01
same,normalized growth,"S. cerevisiae deletion strains, locus YDL192W, strain arf1, active compounds read low",1
same,normalized growth,"S. cerevisiae deletion strains, locus YDR101C, strain arx1, active compounds read low",0.995
same,normalized growth,[4],1
same,normalized growth,"S. cerevisiae deletion strains, locus YDR162C, strain NBP2, active compounds read low",0.997
same,normalized growth,"S. cerevisiae deletion strains, locus YDR318W, strain mcm21, active compounds read low",1
same,normalized growth,"S. cerevisiae deletion strains, locus YDR388W, active compounds read low",1
same,normalized growth,"S. cerevisiae deletion strains, locus YDR502C, strain sam2, active compounds read low",0.999
same,normalized growth,[5],0.999
same,normalized growth,"S. cerevisiae deletion strains, locus YER110C, active compounds read low",1
same,normalized growth,"S. cerevisiae deletion strains, locus YER155C, strain BEM2, active compounds read low",0.984
same,normalized growth,"S. cerevisiae deletion strains, locus YER167W, strain BCK2, active compounds read low",0.998
same,normalized growth,"S. cerevisiae deletion strains, locus YGL078C, strain dbp3, active compounds read low",1.01
same,normalized growth,"S. cerevisiae deletion strains, locus YGL086W, strain mad1, active compounds read low",0.998
same,normalized growth,"S. cerevisiae deletion strains, locus YGL248W, strain PDE1, active compounds read low",1.01
same,normalized growth,[6],0.987
same,normalized growth,"S. cerevisiae deletion strains, locus YGR135W, strain pre9, active compounds read low",0.994
same,normalized growth,[20],0.988
same,normalized growth,"S. cerevisiae deletion strains, locus YGR252W, strain gcn5, active compounds read low",0.944
same,normalized growth,[7],0.971
same,normalized growth,"S. cerevisiae deletion strains, locus YHR079C, strain IRE1 (second series), active compounds read low",1
same,normalized growth,"S. cerevisiae deletion strains, locus YHR094C, strain hxt1, active compounds read low",1
same,normalized growth,"S. cerevisiae deletion strains, locus YHR129C, strain ARP1, active compounds read low",0.996
same,normalized growth,"S. cerevisiae deletion strains, locus YHR200W, strain rpn10, active compounds read low",1
same,normalized growth,"S. cerevisiae deletion strains, locus YIL066C, strain RNR3, active compounds read low",0.984
same,normalized growth,"S. cerevisiae deletion strains, locus YIL073C, strain SPO22, active compounds read low",1.03
same,normalized growth,"S. cerevisiae deletion strains, locus YIL125W, strain kgd1, active compounds read low",0.994
same,normalized growth,"S. cerevisiae deletion strains, locus YIR030C, strain dcg1, active compounds read low",1.01
same,normalized growth,"S. cerevisiae deletion strains, locus YJL095W, strain BCK1, active compounds read low",0.962
same,normalized growth,"S. cerevisiae deletion strains, locus YJL134W, strain LCB3, active compounds read low",1
same,normalized growth,"S. cerevisiae deletion strains, locus YJL168C, strain set2, active compounds read low",1
same,normalized growth,"S. cerevisiae deletion strains, locus YJL187C, strain SWE1 (second series), active compounds read low",1.01
same,normalized growth,[8],0.969
same,normalized growth,[9],0.978
same,normalized growth,"S. cerevisiae deletion strains, locus YKL009W, strain mrt4, active compounds read low",0.987
same,normalized growth,"S. cerevisiae deletion strains, locus YKL068W, active compounds read low",0.996
same,normalized growth,"S. cerevisiae deletion strains, locus YKL085W, strain MDH1 (second series), active compounds read low",0.995
same,normalized growth,"S. cerevisiae deletion strains, locus YKL085W, strain MDH1, active compounds read low",0.995
same,normalized growth,[10],0.998
same,normalized growth,"S. cerevisiae deletion strains, locus YKR001C, strain vps1, active compounds read low",1.03
same,normalized growth,[11],1.24
same,normalized growth,"S. cerevisiae deletion strains, locus YLR058C, strain SHM2, active compounds read low",1
same,normalized growth,"S. cerevisiae deletion strains, locus YLR102C, strain apc9, active compounds read low",1.01
same,normalized growth,[12],1.18
same,normalized growth,"S. cerevisiae deletion strains, locus YLR268W, strain sec22, active compounds read low",0.992
same,normalized growth,"S. cerevisiae deletion strains, locus YLR330W, strain CHS5, active compounds read low",1
same,normalized growth,"S. cerevisiae deletion strains, locus YLR342W, strain FKS1 (second series), active compounds read low",1.01
same,normalized growth,"S. cerevisiae deletion strains, locus YLR371W, strain rom2, active compounds read low",1.01
same,normalized growth,"S. cerevisiae deletion strains, locus YLR418C, strain cdc73, active compounds read low",0.929
same,normalized growth,"S. cerevisiae deletion strains, locus YML016C, strain PPZ1, active compounds read low",0.993
same,normalized growth,"S. cerevisiae deletion strains, locus YML032C, strain rad52, active compounds read low",1.01
same,normalized growth,"S. cerevisiae deletion strains, locus YML124C, strain tub3, active compounds read low",1.01
same,normalized growth,"S. cerevisiae deletion strains, locus YMR078C, strain ctf18, active compounds read low",1.01
same,normalized growth,"S. cerevisiae deletion strains, locus YMR223W, strain ubp8, active compounds read low",1
same,normalized growth,[13],0.987
same,normalized growth,[14],0.972
same,normalized growth,"S. cerevisiae deletion strains, locus YNL067W, strain RPL9B, active compounds read low",0.985
same,normalized growth,"S. cerevisiae deletion strains, locus YNL128W, strain TEP1, active compounds read low",1
same,normalized growth,[15],1
same,normalized growth,"S. cerevisiae deletion strains, locus YNL233W, strain BNI4, active compounds read low",1.01
same,normalized growth,"S. cerevisiae deletion strains, locus YNL250W, strain rad50, active compounds read low",1.01
same,normalized growth,"S. cerevisiae deletion strains, locus YNL271C, strain bni1, active compounds read low",1.01
same,normalized growth,"S. cerevisiae deletion strains, locus YNL298W, strain CLA4, active compounds read low",0.997
same,normalized growth,"S. cerevisiae deletion strains, locus YNL307C, strain MCK1, active compounds read low",0.998
same,normalized growth,[16],0.994
same,normalized growth,"S. cerevisiae deletion strains, locus YNR052C, strain pop2, active compounds read low",1.02
same,normalized growth,"S. cerevisiae deletion strains, locus YOL006C, strain TOP1, active compounds read low",0.914
same,normalized growth,"S. cerevisiae deletion strains, locus YOL012C, strain htz1",0.967
same,normalized growth,"S. cerevisiae deletion strains, locus YOL147C, strain pex11, active compounds read low",1.01
same,normalized growth,"S. cerevisiae deletion strains, locus YOR061W, strain CKA2, active compounds read low",0.999
same,normalized growth,"S. cerevisiae deletion strains, locus YOR069W, strain VPS5, active compounds read low",1
same,normalized growth,"S. cerevisiae deletion strains, locus YOR136W, strain idh2, active compounds read low",1
same,normalized growth,"S. cerevisiae deletion strains, locus YOR144C, strain elg1, active compounds read low",1
same,normalized growth,"S. cerevisiae deletion strains, locus YOR184W, strain ser1, active compounds read low",0.989
same,normalized growth,"S. cerevisiae deletion strains, locus YOR316C, strain cot1, active compounds read low",1
same,normalized growth,[17],0.937
same,normalized growth,[18],0.99
same,normalized growth,"S. cerevisiae deletion strains, locus YPR119W, strain clb2, active compounds read low",1
same,normalized growth,"S. cerevisiae deletion strains, locus YPR141C, strain kar3, active compounds read low",1.01
same,normalized growth,"S. cerevisiae deletion strains, locus YPR163C, strain tif3, active compounds read low",1
same,normalized growth,"S. cerevisiae deletion strains, locus YPR167C, strain met16, active compounds read low",0.995
same,normalized growth,"S. cerevisiae deletion strains, strain wtn01, active compounds read low",0.998
same,normalized growth,[19],0.991
